The text below walks through data of PubChem BioAssay (Tox21).

Results filed as inconclusive are left out. Active and inactive are the calls of the source. Unless noted, the call rests on the fitted dose curve; in most records, active means well fitted curve in the direction sought with a large enough effect in the repeat runs; inconclusive means weak or mixed curves; inactive means no such curve, though single readings can be large; an effect the other way counts as inactive or inconclusive.

In experiment [1] the target is Acetylcholinesterase (Homo sapiens) (UniProt P22303). In words: Acetylcholinesterase (AChE) small molecule antagonists: fluorescence cell-based qHTS assay (AID 1347398; calls by dose curve; further: nearly all actives have a fitted effect of over 50% in size). To be noted: Potency: AChE activity. The essentials:
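SH-SY5Y cells (2000/well), attached overnight, incubated with compound 30 min at 37 C. Acetylthiocholine plus Thiolite Green then added for 40 min at room temperature. Thiocholine fluorescence (Ex/Em 490/520 nm) reports cellular AChE activity.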
(qHTS replaces the single test concentration by a dilution series.)

For experiment [2] the target is unchanged. In words: Acetylcholinesterase (AChE) small molecule antagonists: enzyme-based qHTS assay with human liver microsomes (AID 1347399; calls by dose curve; further: nearly all actives have a fitted effect of over 60% in size). To be noted: Potency: qHTS inhibition. The essentials: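 Recombinant human AChE (50 mU/mL in the enzyme mix) and human liver microsomes (0.25 mg/mL final) were preincubated with compound and NADPH (0.25 mg/mL final) for 30 min at 37 C. Acetylthiocholine/DTNB was then added; thiocholine was read colorimetrically after 10 min at room temperature.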

The target in experiment [3] is Cytochrome P450 2C19 (Homo sapiens) (UniProt P33261). The experiment is described as follows: Cytochrome P450 Family 2 Subfamily C Member 19 (CYP2C19) small molecule antagonists: luciferase reporter qHTS assay (AID 1671197). Further: nearly all actives have a fitted effect of over 65% in size. Further: potency means the concentration at half of the fitted maximal effect. The essentials:
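Light output is proportional to CYP2C19 activity: proluciferin substrate is converted to luciferin, then detected by a luciferin detection reagent that also stops the 1 h, 37C NADPH-driven reaction. Ketoconazole serves as positive control.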

In experiment [4] the target is Cytochrome P450 2C9 (Homo sapiens) (UniProt P11712). In words: Cytochrome P450 Family 2 Subfamily C Member 9 (CYP2C9) small molecule antagonists: luciferase reporter qHTS assay (AID 1671198). Further: nearly all actives have a fitted effect of over 50% in size. Further: potency means the concentration at half of the fitted maximal effect. The essentials:
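P450-Glo proluciferin substrate with CYP2C9 enzyme; 10 min RT preincubation, then NADPH regeneration 1 h at 37C; luciferin detection reagent 20 min RT, luminescence in relative luminescence units.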

Experiment [5] addresses Cytochrome P450 1A2 (Homo sapiens) (UniProt P05177). In words: Cytochrome P450 Family 1 Subfamily A Member 2 (CYP1A2) small molecule antagonists: luciferase reporter qHTS assay (AID 1671199). Further: nearly all actives have a fitted effect of over 50% in size. Further: potency means the concentration at half of the fitted maximal effect. In outline:
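Human CYP1A2 activity measured with a P450-Glo proluciferin substrate; compounds in DMSO preincubated 10 min at room temperature with enzyme-substrate mix, then NADPH regeneration system added for 1 h. Luciferin detection reagent, 20 min, luminescence read.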
(In general: In a reporter assay the amount or activity of a reporter protein is the signal.)

The target in experiment [6] is Cytochrome P450 3A4 (Homo sapiens) (UniProt P08684). The experiment is described as follows: Cytochrome P450 Family 3 Subfamily A Member 4 (CYP3A4) small molecule antagonists: luciferase reporter qHTS assay (AID 1671201). Further: nearly all actives have a fitted effect of over 50% in size. Further: potency means the concentration at half of the fitted maximal effect. In outline:
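qHTS, 1536-well. CYP3A4 + proluciferin substrate, cpd 10 min RT → NADPH regen 1 h RT → detection reagent 20 min → luminescence (RLU). Ketoconazole positive control.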

Experiment [7] deals with Voltage-gated inwardly rectifying potassium channel KCNH2 (Homo sapiens) (UniProt Q12809). In words: Human Ether-a-go-go-Related Gene (hERG) channel small molecule antagonists: fluorescence cell-based qHTS assay (AID 1671200). In outline:
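Fluorescence at 540 nm emission (480 nm excitation) was recorded kinetically for 2 min at 1-second intervals once the thallium-containing stimulus reached cells previously loaded with FluxOR II dye.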
For orientation: Block of hERG is tested as a sign of cardiac risk.

Sequence of Cytochrome P450 3A4 (Homo sapiens) (P08684 whole entry, looked up): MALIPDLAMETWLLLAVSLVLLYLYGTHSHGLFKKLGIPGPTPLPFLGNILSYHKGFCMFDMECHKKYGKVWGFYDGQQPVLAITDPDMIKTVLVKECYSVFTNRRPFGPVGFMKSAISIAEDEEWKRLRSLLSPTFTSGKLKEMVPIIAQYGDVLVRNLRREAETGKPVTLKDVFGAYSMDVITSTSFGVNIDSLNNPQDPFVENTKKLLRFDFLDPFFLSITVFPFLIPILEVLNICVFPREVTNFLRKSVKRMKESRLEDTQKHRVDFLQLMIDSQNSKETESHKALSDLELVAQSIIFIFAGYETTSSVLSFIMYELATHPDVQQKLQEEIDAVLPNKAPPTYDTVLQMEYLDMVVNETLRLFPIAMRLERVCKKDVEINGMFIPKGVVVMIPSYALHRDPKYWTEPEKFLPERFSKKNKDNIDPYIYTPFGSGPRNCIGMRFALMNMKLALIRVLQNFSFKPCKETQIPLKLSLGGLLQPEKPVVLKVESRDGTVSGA
Sequence of Cytochrome P450 2C9 (Homo sapiens) (P11712 whole entry, looked up): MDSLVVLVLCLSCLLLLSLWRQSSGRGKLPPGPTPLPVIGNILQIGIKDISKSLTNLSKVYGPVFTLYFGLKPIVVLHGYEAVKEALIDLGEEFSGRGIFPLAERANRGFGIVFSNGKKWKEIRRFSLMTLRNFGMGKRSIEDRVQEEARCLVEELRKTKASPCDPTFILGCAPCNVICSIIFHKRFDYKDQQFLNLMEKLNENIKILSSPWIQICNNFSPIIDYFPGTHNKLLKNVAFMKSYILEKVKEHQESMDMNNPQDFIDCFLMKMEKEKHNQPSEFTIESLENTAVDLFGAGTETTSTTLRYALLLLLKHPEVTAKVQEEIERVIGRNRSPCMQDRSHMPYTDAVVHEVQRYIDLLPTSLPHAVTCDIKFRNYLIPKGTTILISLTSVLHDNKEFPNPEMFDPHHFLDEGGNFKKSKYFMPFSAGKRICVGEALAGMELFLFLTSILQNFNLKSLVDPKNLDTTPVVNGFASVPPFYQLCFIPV
Sequence of Cytochrome P450 1A2 (Homo sapiens) (P05177 whole entry, looked up): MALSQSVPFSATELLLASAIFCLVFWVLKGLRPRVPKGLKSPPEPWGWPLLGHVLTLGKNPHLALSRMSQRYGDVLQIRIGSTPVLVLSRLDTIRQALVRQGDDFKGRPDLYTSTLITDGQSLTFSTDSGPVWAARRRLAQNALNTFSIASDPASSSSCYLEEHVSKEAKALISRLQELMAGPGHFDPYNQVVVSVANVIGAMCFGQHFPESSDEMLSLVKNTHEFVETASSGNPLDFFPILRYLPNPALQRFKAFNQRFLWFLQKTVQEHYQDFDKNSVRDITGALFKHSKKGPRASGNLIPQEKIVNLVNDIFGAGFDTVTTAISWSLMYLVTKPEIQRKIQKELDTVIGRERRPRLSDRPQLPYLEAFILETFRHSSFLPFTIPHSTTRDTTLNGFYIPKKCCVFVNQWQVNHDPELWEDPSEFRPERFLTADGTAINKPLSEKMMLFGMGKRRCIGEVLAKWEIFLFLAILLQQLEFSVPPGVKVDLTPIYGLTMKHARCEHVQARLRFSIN
Sequence of Acetylcholinesterase (Homo sapiens) (P22303 whole entry, looked up): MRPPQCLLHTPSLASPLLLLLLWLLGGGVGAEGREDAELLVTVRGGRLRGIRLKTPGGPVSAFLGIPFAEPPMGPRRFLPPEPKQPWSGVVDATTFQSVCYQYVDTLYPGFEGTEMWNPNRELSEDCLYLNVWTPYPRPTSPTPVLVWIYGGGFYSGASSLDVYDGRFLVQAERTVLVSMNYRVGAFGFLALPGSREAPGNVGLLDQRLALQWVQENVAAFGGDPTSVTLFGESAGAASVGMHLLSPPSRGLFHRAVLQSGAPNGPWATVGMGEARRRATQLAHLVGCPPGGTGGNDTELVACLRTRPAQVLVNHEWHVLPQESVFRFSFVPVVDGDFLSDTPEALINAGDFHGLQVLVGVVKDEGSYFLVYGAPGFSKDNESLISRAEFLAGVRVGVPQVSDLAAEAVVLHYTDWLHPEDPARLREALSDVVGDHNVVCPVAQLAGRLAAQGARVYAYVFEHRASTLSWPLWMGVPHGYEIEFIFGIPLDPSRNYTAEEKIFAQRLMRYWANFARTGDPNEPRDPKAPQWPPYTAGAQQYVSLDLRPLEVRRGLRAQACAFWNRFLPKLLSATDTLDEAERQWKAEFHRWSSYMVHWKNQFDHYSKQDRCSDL
Sequence of Voltage-gated inwardly rectifying potassium channel KCNH2 (Homo sapiens) (Q12809 whole entry, looked up): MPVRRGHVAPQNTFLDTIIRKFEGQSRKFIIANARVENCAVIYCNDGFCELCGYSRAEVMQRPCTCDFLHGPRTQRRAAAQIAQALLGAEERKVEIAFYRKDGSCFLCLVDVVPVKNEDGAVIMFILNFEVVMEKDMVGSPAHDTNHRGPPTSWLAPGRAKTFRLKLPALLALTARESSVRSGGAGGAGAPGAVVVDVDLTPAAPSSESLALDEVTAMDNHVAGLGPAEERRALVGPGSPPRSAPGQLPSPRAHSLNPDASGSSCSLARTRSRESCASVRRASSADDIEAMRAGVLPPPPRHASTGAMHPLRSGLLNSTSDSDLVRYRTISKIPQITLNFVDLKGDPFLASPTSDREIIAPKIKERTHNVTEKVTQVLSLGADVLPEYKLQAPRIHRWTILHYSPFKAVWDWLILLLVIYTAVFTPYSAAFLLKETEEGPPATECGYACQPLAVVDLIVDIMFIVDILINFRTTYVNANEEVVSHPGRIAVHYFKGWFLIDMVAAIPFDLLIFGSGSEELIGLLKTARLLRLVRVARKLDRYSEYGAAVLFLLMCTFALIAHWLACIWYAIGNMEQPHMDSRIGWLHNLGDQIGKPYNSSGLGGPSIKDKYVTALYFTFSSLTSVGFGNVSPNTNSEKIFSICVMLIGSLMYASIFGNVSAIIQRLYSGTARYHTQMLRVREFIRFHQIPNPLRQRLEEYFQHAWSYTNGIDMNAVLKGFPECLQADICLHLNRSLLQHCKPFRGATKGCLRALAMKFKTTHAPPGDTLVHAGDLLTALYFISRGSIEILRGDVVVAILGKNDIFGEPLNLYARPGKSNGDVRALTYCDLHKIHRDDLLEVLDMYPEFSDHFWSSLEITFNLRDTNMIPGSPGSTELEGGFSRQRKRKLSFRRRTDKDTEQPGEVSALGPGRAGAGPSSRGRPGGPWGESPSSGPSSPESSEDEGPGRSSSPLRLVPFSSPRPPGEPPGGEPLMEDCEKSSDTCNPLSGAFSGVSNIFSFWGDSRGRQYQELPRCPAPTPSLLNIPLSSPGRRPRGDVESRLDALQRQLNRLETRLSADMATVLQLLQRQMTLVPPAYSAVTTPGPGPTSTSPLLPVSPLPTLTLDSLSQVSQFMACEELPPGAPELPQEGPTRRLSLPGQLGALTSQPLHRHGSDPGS
Sequence of Cytochrome P450 2C19 (Homo sapiens) (P33261 whole entry, looked up): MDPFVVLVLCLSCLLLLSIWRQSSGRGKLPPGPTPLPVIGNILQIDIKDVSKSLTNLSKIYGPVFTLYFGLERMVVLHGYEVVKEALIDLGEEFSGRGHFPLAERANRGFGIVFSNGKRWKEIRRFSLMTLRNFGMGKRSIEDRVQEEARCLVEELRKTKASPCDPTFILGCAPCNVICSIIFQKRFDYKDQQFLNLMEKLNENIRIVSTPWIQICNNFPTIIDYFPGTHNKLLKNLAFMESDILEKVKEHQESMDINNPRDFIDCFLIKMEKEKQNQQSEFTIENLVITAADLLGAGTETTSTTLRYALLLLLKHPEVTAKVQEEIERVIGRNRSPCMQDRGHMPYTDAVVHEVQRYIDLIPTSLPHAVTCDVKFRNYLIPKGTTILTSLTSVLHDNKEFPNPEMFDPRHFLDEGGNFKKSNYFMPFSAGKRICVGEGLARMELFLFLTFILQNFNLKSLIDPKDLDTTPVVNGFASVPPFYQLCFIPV

For the compound `CC(=O)Nc1cc([As](=O)(O)O)ccc1O`, the Potency result in experiment [1], in experiment [2], in experiment [3], in experiment [4], in experiment [5] and in experiment [6] was “inactive” in each case.

As for `CC1CN1P(=O)(N1CC1C)N1CC1C` (stereo not given), the Potency entry in experiment [1], in experiment [2], in experiment [3], in experiment [4], in experiment [5] and in experiment [7] was “inactive” each time. Moreover, the Potency result in experiment [6] was “inactive”.

On to `CCOP(=S)(OCC)SCSc1ccc(Cl)cc1`, for which the Potency result in experiment [1], in experiment [2] and in experiment [7] was “inactive” in each case. The Potency in experiment [3] was 502 nM (active); in experiment [4], 1000 nM (active); in experiment [5] it was 8940 nM (active).

As to `OC(c1ccc(F)cc1)(c1cncnc1)c1ccccc1Cl` (stereo not given), the Potency entry in experiment [1], in experiment [2] and in experiment [7] was “inactive” each time. Also, the values for the Potency in experiment [3], in experiment [4] and in experiment [6] were 3990 nM (active), 20000 nM (active) and 356 nM (active), respectively.
